Experimental data taken from PubChem BioAssay (NCI).
The panel holds about 83,000 compounds, 20% with a hit somewhere; the sample as a whole holds those more often.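 Cells were grown in 96-well plates and exposed to the test compound at a single concentration for 48 hours; results are reported as percent growth, with values below 10 considered active.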 Active and inactive are the calls of the source.

Tested on: A549/ATCC NSCLC
Assay: NCI-60 one-dose screen, 48 h (100 = growth as untreated, 0 = no growth, -100 = all killed)
Details: 10 µM unless noted

SMILES	growth
CC[C@H](C)[C@H](NC(=O)c1ccccn1)C(=O)N(C)[C@H](C[C@@H](OC(C)=O)c1nc(C(=O)N[C@@H](Cc2ccccc2)C[C@H](C)C(=O)OC)cs1)C(C)C	32.2% (inactive)
O=[N+]([O-])c1cnc[nH]1	103% (inactive)
CC(=O)O[C@H]1CC[C@]2(C)[C@H]3CC[C@]4(C)[C@@H](OC(C)=O)CC[C@H]4[C@@H]3[C@@H](C)[C@]2(O)C1	114% (inactive)
CCN(CC)CCOC(=O)C(OC(C)C)(c1ccccc1)c1ccccc1	96.9% (inactive)
O=C1NC(=O)C(=Cc2cccn2CCCCCn2c3ccccc3c(=O)c3ccccc32)C(=O)N1	100% (inactive)
COc1ccc(Nc2ccc([N+](=O)[O-])cc2[N+](=O)[O-])cc1CN(CCCl)CCCl	33.5% (inactive)
CCCC[C@H](NC(=O)[C@H]1CCCCN1C)C(=O)N(C)[C@H](C[C@@H](OC(C)=O)c1nc(C(=O)N[C@@H](Cc2ccccc2)C[C@H](C)C(=O)OCC)cs1)C(C)C	11% (inactive)
Nc1c(F)cc(-c2nc3cc(F)ccc3[se]2)cc1F	46.5% (inactive)
COC(=O)[C@H](Cc1ccccc1)NC(=O)c1csc([C@@H](C[C@H](C(C)C)N(C)C(=O)[C@@H](NC(=O)[C@H]2CCCCN2C)C2CC2)OC(C)=O)n1	14.2% (inactive)
COC(=O)[C@@H](C)C[C@H](Cc1ccccc1)NC(=O)c1nc([C@@H](C[C@H](C(C)C)N(C)C(=O)[C@@H](NC(=O)[C@H]2CC(=O)CCN2C)C(C)C)OC(C)=O)sc1C(C)C	18.7% (inactive)
CC(C)=CCC[C@H](C(=O)O)[C@@H]1CC[C@]2(C)C3=C(CC[C@@]12C)[C@@]1(C)CC[C@H](O)C(C)(C)[C@@H]1CC3	81.8% (inactive)
C=CC[PH+](c1ccccc1)c1ccccc1.C=CC[PH+](c1ccccc1)c1ccccc1.[Cl][Pt][Cl]	88.2% (inactive)
CN1CCC(O)(c2ccc(F)cc2)C(C(=O)c2ccc(F)cc2)C1 (stereo unspecified)	101% (inactive)
COc1ccc2c(c1)c(-c1nc(-c3c[nH]c4ncccc34)cs1)cn2CCN1CCOCC1	51.2% (inactive)
COC(=O)[C@@H](C)C[C@H](Cc1ccccc1)NC(=O)c1csc([C@@H](C[C@H](C(C)C)N(C)C(=O)[C@@H](NC(=O)[C@H]2CCCCN2C)C(C(F)(F)F)C(F)(F)F)OC(C)=O)n1	12.8% (inactive)
CN1CC(=O)N(O)C1(C)c1cccnc1 (stereo unspecified)	101% (inactive)

SMILES	growth
COc1cc(/C=C/[N+](=O)[O-])cc(OC)c1	28.6% (inactive)
CC12CCC3C(CCC4Cc5[nH]c6ccccc6c5CC43C)C1CCC2O (stereo unspecified)	41.5% (inactive)
COC(=O)C12CC(NC(=O)c3csc([C@@H](C[C@H](C(C)C)N(C)C(=O)[C@@H](NC(=O)[C@H]4CCCCN4C)C(C)C)OC(C)=O)n3)(C1)C2	16.6% (inactive)
CC1CN1CCCCN1CC1C (stereo unspecified)	101% (inactive)
CC(=O)O[C@H](C[C@H](C(C)C)N(C)C(=O)[C@@H](NC(=O)[C@H]1CCCCN1C)C(C)C)c1nc(C(=O)NC2CCC(C(=O)O)CC2)cs1 (stereo partly specified)	57.8% (inactive)
CC[C@H](C)[C@@H]([C@@H](CC(=O)N1CCC[C@H]1[C@H](OC)[C@@H](C)C(=O)N[C@H](C)[C@@H](O)c1ccccc1)OC)N(C)C(=O)[C@@H](NC(=O)[C@@H](NC)C(C)C)C(C)C	21.4% (inactive)
CCNc1nc(Cl)nc(NCC)n1	85.7% (inactive)
CCOP(=O)(NC[C@H]1O[C@](O)(CO)[C@@H](O)[C@@H]1O)OCC	96.6% (inactive)
CCCc1cc(O)c2c3c(c(=O)oc2c1)CN(C)CC3	29.1% (inactive)
CCCCN1CCCC[C@@H]1C(=O)N[C@H](C(=O)N(C)[C@H](CCc1nc(C(=O)N[C@@H](Cc2ccccc2)C[C@H](C)C(=O)OC)cs1)C(C)C)[C@@H](C)CC	58.8% (inactive)
O=C([O][Hg][CH2]C1COCC([CH2][Hg][O]C(=O)c2ccccc2)O1)c1ccccc1 (stereo unspecified)	105% (inactive)
CN[C@]1(c2ccccc2Cl)CCCC[C@H]1NCCCN1CCN(C)CC1	98.5% (inactive)
Cn1cc(-c2csc(-c3cn(CCN4CCOCC4)c4ccc(F)cc34)n2)c2cccnc21	22.5% (inactive)
CC(C)CCC1(CCCl)C(=O)NC(=O)NC1=O	91% (inactive)
O=C(CCCC1CCCCC1)OCC(Cl)(Cl)Cl	107% (inactive)
